Results: PubChem BioAssay (NCATS)
Records with an inconclusive call do not appear. The source made the active and inactive calls. Unless noted, calls come from the whole dose curve; as a rule, active = well fitted curve in the direction sought with a large enough effect; inconclusive = small, poorly fitted or top-dose-only effect, or another doubt; inactive = no such curve, though single readings can be large; an effect the other way counts as inactive or inconclusive.

Experiments:
[1] = Cytometric Cell-Based qHTS for Inhibitors of the mTORC1 Signaling Pathway in MEF (Tsc2-/-, p53-/-) Cells (AID 2660);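 note: percent of cells above a phospho-rpS6 to PI ratio cutoff in each well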
Method in brief: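 Percent of cells positive for normalized phospho-S6 staining is reported, with the cutoff set from rapamycin (7.5 nM) versus DMSO wells. Tsc2-/-, p53-/- MEFs received compound for 24 hrs.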

[2] = High Content Imaging Cell-Based qHTS for Inhibitors of the mTORC1 Signaling Pathway in MEF (Tsc2-/-, p53-/-) Cells (AID 2666); settings: at 38.3 µM (top of the series);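 note: percent of cells scored positive for phospho-rpS6 Ser235/236 immunostaining by imaging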
Method in brief: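 Phospho-rpS6 (Ser235/236) immunofluorescence, normalized and scored as % positive cells using rapamycin and DMSO controls, was read in empty-vector Tsc2-/-, p53-/- MEFs after 24 h compound exposure at 37 C; propidium iodide counted cells.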

[3] = High Content Imaging Cell-Based qHTS for Inhibitors of the mTORC1 Signaling Pathway in MEF Cells (AID 2667);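 note: Tsc2-/- p53-/- MEFs stably re-expressing wild-type Tsc2 exposed 24 h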
Method in brief: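 WT MEFs (Tsc2-/-, p53-/- re-expressing Tsc2), in DMEM + 10% FBS, were treated with compound for 24 h at 37 C. Cells were then fixed and stained for phospho-rpS6 Ser235/236 with propidium iodide as cell count. Values are % positive cells, with thresholds set against rapamycin-treated cells.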

[4] = Cytometry Cell-Based qHTS for Inhibitors of the mTORC1 Signaling Pathway in MEF cells (AID 2668);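 note: Tsc2-/- p53-/- mouse embryonic fibroblasts stably re-expressing wild-type Tsc2; percent cells positive for phospho-rpS6 Ser235/236 relative to propidium iodide stain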
Method in brief: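 Tsc2-/-, p53-/- MEFs re-expressing WT Tsc2; cpd 24 hrs, 37 degree Celsius; PFA fix, Alexa-488 p-rpS6 (Ser235/236) Ab 2 hrs RT, PI counterstain; Acumen 488nm scan; p-S6/PI ratio → % positive cells; PI count = viability.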

[5] = molecular target: Ubiquitin carboxyl-terminal hydrolase 2 (Homo sapiens) (UniProt O75604); experiment: qHTS Validation Assay for Inhibitors of Ubiquitin-specific Protease USP2a Using CHOP2 as the Reporter (AID 463106)
Method in brief: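 USP2 core (10 nM final) was preincubated with compound 30 min at RT in pH 8.0 Tris/CaCl2/beta-ME/CHAPS buffer. Ub-CHOP2 and reporter substrate (25 nM final each) were then added, with fluorescence (Ex 485/Em 531) read after 60 min. Data were normalized to NEM full inhibition and fitted to concentration-response curves.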

[6] = molecular target: Tumor susceptibility gene 101 protein (Homo sapiens) (UniProt Q99816); experiment: qHTS Validation Assay for Iinhibitors of HIV-1 Budding by Blocking the Interaction of PTAP/TSG101 (AID 485342; calls by dose curve)
Method in brief: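 Binding of a FITC-tagged PTAP-motif peptide (50 nM) to the Tsg101 binding domain (10 uM) is monitored by fluorescence polarization. Compounds are pin-delivered before peptide addition, and incubation runs 20 min at room temperature.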

[7] = qHTS Validation Assay to Find Inhibitors of Chronic Active B-Cell Receptor Signaling (AID 485345; active = well fitted curve in the direction sought with a large enough effect in the main read-out, with a control signal flat, not every such curve was filed as active)
Method in brief: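 TMD8 ABC-DLBCL cells stably carrying doxycycline-inducible IkappaBalpha–green luciferase fusion plus unfused red luciferase; compounds 46 uM to 3 nM, 4 h at 37C with doxycycline. Corrected green/red luminescence ratio normalized to 10 uM MG-132 and basal cell wells; curves fitted.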

[8] = molecular target: Beta-2 adrenergic receptor (Homo sapiens) (UniProt P07550); experiment: qHTS validation assay of beta-arrestin-biased ligands of beta2-adrenergic receptor (AID 485366)
Method in brief: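 Luminescence from a tTA-responsive luciferase, induced when recombinant beta-arrestin is recruited to recombinant beta2-AR, served as the agonism signal. Cells were exposed to compound for 18 hr at 37 degrees C; titrations spanned up to 46 microM.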

[9] = molecular target: Thioredoxin reductase 1, cytoplasmic (Rattus norvegicus) (UniProt O89049); experiment: qHTS Assay for Substrates of Mammalian Selenoprotein Thioredoxin Reductase 1 (TrxR1) (AID 488772);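 note: NADPH fluorescence in the first read after selenite addition and not the 8 min delta; a drop in NADPH fluorescence below the no-compound background marks a TrxR1 substrate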
Method in brief: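 Quantitative HTS in Tris-HCl buffer at pH 7.5 with EDTA and Tween-20, using rat TrxR1, 400 uM NADPH and 400 uM selenite (final). A fall in initial NADPH fluorescence relative to background marked substrate behaviour.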

[10] = molecular target: Thioredoxin reductase 1, cytoplasmic (Rattus norvegicus) (UniProt O89049); experiment: qHTS Assay for Inhibitors of Mammalian Selenoprotein Thioredoxin Reductase 1 (TrxR1) (AID 488773); settings: Potency: inhibition; note: potency is the fitted concentration of half-maximal effect; nearly all actives have a fitted effect of over 40% in size
Method in brief: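 Steps: enzyme (90 nM) plus NADPH (400 uM final), 5 min at ~22 deg C; compound added, 15 min; selenite (400 uM final) added; fluorescence followed for 8 min. Concentration-response curves derived from the normalized delta values.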

[11] = molecular target: Flap endonuclease 1 (Homo sapiens) (UniProt P39748); experiment: qHTS Validation Assay for the Inhibitors of Human Flap endonuclease 1 (FEN1) (AID 488816); note: potency is the fitted concentration of half-maximal effect
Method in brief: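 Human FEN1 (10 nM) preincubated 15 min at room temperature with compounds, then flap DNA substrate added at 50 nM final. Fluorescence read at 0 and 15 min; concentration-response fitted with four-parameter Hill equation.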

[12] = molecular target: M-phase phosphoprotein 8 (Homo sapiens) (UniProt Q99549); experiment: qHTS Validation Assay for Inhibitors for MPP8 Chromodomain Interactions with Methylated Histone Tails (AID 488949); note: potency is the fitted concentration of half-maximal effect; nearly all actives have a fitted effect of over 55% in size
Method in brief: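 50 nM MPP8 + 50 nM b-H3K9me3 peptide, PBS pH 7.4/0.01% Tween-20, 30 min RT; + cpd 30 min RT; + AlphaScreen donor/Ni-chelate acceptor beads 10 ug/mL final, 30 min dark; luminescence read.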

[13] = molecular target: Chromobox protein homolog 1 (Homo sapiens) (UniProt P83916); experiment: qHTS Validation Assay for Inhibitors of HP1-beta Chromodomain Interactions with Methylated Histone Tails (AID 488953); note: potency is the fitted concentration of half-maximal effect; nearly all actives have a fitted effect of over 50% in size
Method in brief: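 HP1-beta (50 nM) was preincubated 30 min at room temperature with biotinylated H3(1-18)K9me3 peptide (50 nM) in PBS pH 7.4, 0.01% Tween-20, then with compounds 30 min. AlphaScreen signal was read after streptavidin donor/nickel chelate acceptor beads (10 ug/mL final).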

[14] = molecular target: Methanococcus maripaludis chaperonin (MmCpn) (UniProt Q6LX38); experiment: High-Throughput Screening for Modulators of Cytosolic Chaperonin Activity: MmCpn Primary Screen (AID 488978);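 note: 50 nM MmCpn enzyme hydrolysing 30 µM ATP at 37 °C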
Method in brief: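 Steps: chaperonin 50 nM final; add compound, 5 min RT; start with ATP, 30 uM final; hold 10 min at 37C; add ADP Transcreener HTRF reagent, 5 min; read ex 320, em 590 and 665 nm.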

[15] = molecular target: D(1A) dopamine receptor (Homo sapiens) (UniProt P21728); experiment: HTS Assay for Allosteric Agonists of the Human D1 Dopamine Receptor: Primary Screen for Agonists (AID 488981)
Method in brief: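 Tetracycline-induced HEK293 Trex D1 cells with forced coupling to calcium, loaded with no-wash calcium dye; kinetic fluorescence read 180 s after compound addition for agonism, then a further 180 s after an EC20 dopamine challenge for potentiation.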

[16] = molecular target: D(1A) dopamine receptor (Homo sapiens) (UniProt P21728); experiment: HTS Assay for Allosteric Agonists of the Human D1 Dopamine Receptor: Primary Screen for Antagonists (AID 488983);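 note: calcium flux response to an EC80 dopamine challenge measured with no-wash dye; nearly all actives have a fitted effect of over 65% in size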
Method in brief: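 Tetracycline-induced HEK293 T-REx cells expressing force-coupled D1 were plated overnight at 30 C, dye-loaded for calcium, and read kinetically. Compounds were pinned in, then an EC80 dopamine challenge followed after 180 s to reveal antagonism.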

[17] = Validation screen for small molecules that induce genotoxicity in human embryonic kidney (HEK293T) cells expressing luciferase-tagged ELG1 (AID 493106)
Method in brief: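 HEK293T cells expressing luciferase-tagged ELG1 were exposed to compound or DMSO vehicle for 16 hr at 37 °C, 5% CO2. Genotoxic stress raises ELG1 levels, so increased luciferase signal after ONE-Glo addition and 30 min at room temperature marks hits.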

[18] = molecular target: ATPase family AAA domain-containing protein 5 (Homo sapiens) (UniProt Q96QE3); experiment: Validation screen for small molecules that inhibit ELG1-dependent DNA repair in human embryonic kidney (HEK293T) cells expressing luciferase-tagged ELG1 (AID 493107);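 note: cells co-treated with the DNA-damaging agent 5-fluorouridine alongside compound; inhibitors lower the ELG1-luciferase luminescence signal; nearly all actives have a fitted effect of over 70% in size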
Method in brief: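 HEK293T cells expressing luciferase-tagged ELG1 were co-treated with 5-fluorouridine and compound or DMSO for 16 hr at 37 °C, 5% CO2. Luciferase activity was then read with ONE-Glo after 30 min at room temperature; suppressed signal indicates blocked ELG1 function.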

[19] = molecular target: phosphoglycerate mutase (Leishmania major) (UniProt Q4Q090); experiment: qHTS Validation Assay to Find Inhibitors of Phosphoglycerate Mutase (AID 504548);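 note: end-point luminescence from Kinase-GloPlus after the PGAM reaction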
Method in brief: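 Inhibition of L. major PGAM was assessed by Kinase-GloPlus luminescence following a 45-minute room-temperature reaction with enzyme at 1.25nM final.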

[20] = molecular target: Ubiquitin carboxyl-terminal hydrolase 1 (Homo sapiens) (UniProt O94782); experiment: Inhibitors of USP1/UAF1: Pilot qHTS (AID 504865);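 note: rhodamine fluorescence freed from ubiquitin-rhodamine substrate followed over time; top concentration of the series differs between compounds; nearly all actives have a fitted effect of over 35% in size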
Method in brief: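 In 50mM HEPES pH 7.8 containing 0.5mM EDTA, 1mM TCEP, 0.1 mg/ml BSA and 0.01% Tween-20, 1nM USP1/UAF1 is exposed to compound for 15 min, then Ub-Rho (150nM final) is added and fluorescence is read over time.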

[21] = NS1 protein of Zika virus - qHTS assay to identify small molecule inhibitors in human HEK 293 cells (AID 1347053); note: nearly all actives have a fitted effect of over 55% in size
Method in brief: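 HEK 293; 20 h pre-culture, 37 C/5% CO2; cpd 1 h pre-infection; ZIKV MR766, MOI = 0.5, 24 h, 37 C; TR-FRET NS1 readout (two anti-NS1 Abs); norm. to no-virus vs infected.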

[22] = molecular target: T1, Tyrosine-protein phosphatase non-receptor type substrate 1 (Homo sapiens) + Leukocyte surface antigen CD47 (Homo sapiens) (UniProt P78324+Q08722); experiment: CD47-SIRPalpha protein protein interaction - HTRF assay qHTS validation (AID 1347058; active = well fitted curve in the direction sought with a large enough effect in the signal ratio, not every such curve was filed as active; the % refers to the signal ratio;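 note: recombinant soluble extracellular CD47 with His tag and biotinylated SIRPalpha domains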)
Method in brief: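 TR-FRET read (Ch1/Ch2 ratio) of soluble extracellular CD47 and Avi-biotinylated SIRPalpha domains in PBS pH 7.4 with 0.05% IGEPAL; 7-point compound titration. Sequential 30 min room-temperature steps; non-biotinylated SIRPalpha as control inhibitor.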

[23] = molecular target: T1, Tyrosine-protein phosphatase non-receptor type substrate 1 (Homo sapiens) + Leukocyte surface antigen CD47 (Homo sapiens); experiment: CD47-SIRPalpha protein protein interaction - Alpha assay qHTS validation (AID 1347059);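 note: bead proximity luminescence from CD47 binding SIRPalpha after compound preincubation with SIRPalpha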
Method in brief: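 Biotinylated Avi-tagged SIRPalpha (25 nM) preincubated 30 min with compound, then His-tagged CD47 (12.5 nM) added 30 min; AlphaScreen with Ni-NTA acceptor and streptavidin donor beads. PBS pH 7.4, 0.05% IGEPAL, room temperature; 7-point titrations.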

[24] = molecular target: N-terminal Xaa-Pro-Lys N-methyltransferase 1 (Homo sapiens) (UniProt Q9BV86); experiment: qHTS Assay for Inhibitors of N-terminal methyltransferase 1 (NTMT1): LOPAC validation of the NTMT1 SAHH-coupled ThioGlo3 Assay (AID 1347143);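 note: SAH from peptide methylation measured as thiol fluorescence via SAHH coupling and ThioGlo3; potency is the fitted concentration of half-maximal effect; nearly all actives have a fitted effect of over 70% in size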
Method in brief: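 Recombinant human NTMT1 (125nM) was pre-incubated 1 min at room temperature with compounds over a concentration range, then a mix of 100uM SAM, 10uM SAHH and 15uM ThioGlo3 (concentrations in added reagent) was added. ThioGlo3 fluorescence (ex 340/em 450nm) after 30 min was normalized to the initial reading.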

[25] = tested on: Zika virus NS2B-NS3 protease (unlinked); experiment: Optimization of GU AMC qHTS for Zika virus inhibitors: Unlinked NS2B-NS3 protease assay (AID 1347151); note: nearly all actives have a fitted effect of over 80% in size
Method in brief: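 Unlinked protease (25 nM final); buffer 10 mM Tris-HCl pH 8.0 + 0.01% Tween 20; AMC substrate; 15 min RT, dark; Δfluorescence normalized to no-inhibitor/no-enzyme controls; 4-parameter Hill fit.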

[26] = qHTS to identify inhibitors of the type 1 interferon - major histocompatibility complex class I in skeletal muscle: primary screen against the NCATS LOPAC collection (AID 1347405);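 note: lytic HiBiT luminescence reporting HLA-B protein level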
Method in brief: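 Immortalized human C25cl48 myoblasts with HiBiT knocked into endogenous HLA-B*08:01 were stimulated with 4.0 ng/ml IFN-beta and given compounds in a 7-point, 1:4.3 titration from 46 uM final; after 24 hrs, lytic HiBiT luminescence was read.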

[27] = molecular target: Calcium and integrin-binding protein 1 (Homo sapiens) (UniProt Q99828); experiment: Validation qHTS for Identification of Calcium Integrin Binding protein 1 (CIB1) Competitor (AID 1508618)
Method in brief: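 In this qHTS validation, the LOPAC set (up to 114 uM) was tested for blocking CIB1 binding to a fluorescein-tagged alphaIIb peptide, with FP detection at 480/540 nm.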

[28] = molecular target: Metallo-beta-lactamase type 2 (Klebsiella pneumoniae) (UniProt C7C422); experiment: qHTS to identify inhibitors of the New Delhi Metallo-beta-lactamase (NDM): assay validation screen against the NCATS LOPAC Collection (AID 1794843); note: potency is the fitted concentration of half-maximal effect
Method in brief: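 Nitrocefin hydrolysis (50 uM substrate stock) by NDM-1, 2 nM final, was followed by 485 nm absorbance after compound preincubation; buffer was 50 mM HEPES pH 7.0, 1 uM ZnSO4, 0.01% Tween20.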

[29] = molecular target: Glutathione peroxidase 1 (Homo sapiens) (UniProt P07203); experiment: Primary qHTS Assay for Inhibitors of Recombinant Selenoprotein Glutathione Peroxidase 1 (GPX1) (AID 1845191); note: nearly all actives have a fitted effect of over 65% in size
Method in brief: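 GR-coupled assay: compounds preincubated 30 min at room temperature with GPX1, then reaction started with CHP; final 10 nM GPX1, 1 mM GSH, 0.5 mM CHP, 0.5 mM NADPH, 100 nM GR, 0.01% BSA, pH 7.5 Tris buffer. NADPH fluorescence (340/450 nm) read at 0 and 15 min.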

[30] = molecular target: Phospholipid hydroperoxide glutathione peroxidase GPX4 (Homo sapiens) (UniProt P36969); experiment: Primary qHTS Assay for Inhibitors of Recombinant Selenoprotein Glutathione Peroxidase 4 (GPX4) (AID 1845192); settings: outcome: dose series up to 50 µM unless noted; note: nearly all actives have a fitted effect of over 65% in size
Method in brief: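 GR-coupled assay: recombinant GPX4 preincubated 30 min with compound at room temperature; final 200 nM GPX4, 1 mM GSH, 0.5 mM cumene hydroperoxide, 0.5 mM NADPH, 100 nM GR, 0.01% BSA, pH 7.5 Tris. NADPH fluorescence (340/450 nm) read at 0 and 15 min.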

Measured: Potency

D(1A) dopamine receptor (Homo sapiens), sequence (P21728 whole entry, looked up): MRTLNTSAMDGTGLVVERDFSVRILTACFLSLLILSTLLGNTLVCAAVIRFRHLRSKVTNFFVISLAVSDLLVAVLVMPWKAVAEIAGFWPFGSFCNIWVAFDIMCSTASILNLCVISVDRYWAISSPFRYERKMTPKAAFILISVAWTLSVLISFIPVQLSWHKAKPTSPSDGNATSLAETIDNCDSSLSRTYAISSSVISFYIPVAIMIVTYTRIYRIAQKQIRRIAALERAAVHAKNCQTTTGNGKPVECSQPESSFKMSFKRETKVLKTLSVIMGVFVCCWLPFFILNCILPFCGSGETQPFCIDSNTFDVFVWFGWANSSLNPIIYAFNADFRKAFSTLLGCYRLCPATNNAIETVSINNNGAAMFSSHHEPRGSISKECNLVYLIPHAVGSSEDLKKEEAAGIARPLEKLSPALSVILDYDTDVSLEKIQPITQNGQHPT
T1 sequence (P78324 whole entry, looked up, the tested form may be a part): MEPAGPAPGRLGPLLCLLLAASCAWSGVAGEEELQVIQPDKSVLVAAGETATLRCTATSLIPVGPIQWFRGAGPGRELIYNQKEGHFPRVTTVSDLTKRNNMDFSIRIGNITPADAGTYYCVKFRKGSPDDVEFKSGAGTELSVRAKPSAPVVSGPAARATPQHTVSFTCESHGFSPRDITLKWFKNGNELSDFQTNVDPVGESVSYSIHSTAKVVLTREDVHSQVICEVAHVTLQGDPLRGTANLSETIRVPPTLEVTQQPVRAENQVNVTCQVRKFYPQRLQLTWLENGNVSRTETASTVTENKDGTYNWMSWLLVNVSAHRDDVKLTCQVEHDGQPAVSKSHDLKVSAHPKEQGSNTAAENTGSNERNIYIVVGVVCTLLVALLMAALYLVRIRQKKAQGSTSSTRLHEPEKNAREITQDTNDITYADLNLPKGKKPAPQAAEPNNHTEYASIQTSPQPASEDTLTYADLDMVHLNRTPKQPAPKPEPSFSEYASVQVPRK
T1 sequence (Q08722 whole entry, looked up, the tested form may be a part): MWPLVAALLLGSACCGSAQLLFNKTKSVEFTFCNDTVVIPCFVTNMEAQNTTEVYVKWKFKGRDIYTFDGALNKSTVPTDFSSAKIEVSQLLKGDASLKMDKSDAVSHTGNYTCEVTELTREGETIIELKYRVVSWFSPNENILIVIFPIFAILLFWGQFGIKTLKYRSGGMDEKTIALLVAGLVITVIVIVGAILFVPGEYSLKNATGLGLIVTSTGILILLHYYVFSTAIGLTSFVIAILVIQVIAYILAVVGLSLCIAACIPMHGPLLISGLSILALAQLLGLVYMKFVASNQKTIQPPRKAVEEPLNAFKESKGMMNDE
Thioredoxin reductase 1, cytoplasmic (Rattus norvegicus), sequence (O89049 whole entry, looked up): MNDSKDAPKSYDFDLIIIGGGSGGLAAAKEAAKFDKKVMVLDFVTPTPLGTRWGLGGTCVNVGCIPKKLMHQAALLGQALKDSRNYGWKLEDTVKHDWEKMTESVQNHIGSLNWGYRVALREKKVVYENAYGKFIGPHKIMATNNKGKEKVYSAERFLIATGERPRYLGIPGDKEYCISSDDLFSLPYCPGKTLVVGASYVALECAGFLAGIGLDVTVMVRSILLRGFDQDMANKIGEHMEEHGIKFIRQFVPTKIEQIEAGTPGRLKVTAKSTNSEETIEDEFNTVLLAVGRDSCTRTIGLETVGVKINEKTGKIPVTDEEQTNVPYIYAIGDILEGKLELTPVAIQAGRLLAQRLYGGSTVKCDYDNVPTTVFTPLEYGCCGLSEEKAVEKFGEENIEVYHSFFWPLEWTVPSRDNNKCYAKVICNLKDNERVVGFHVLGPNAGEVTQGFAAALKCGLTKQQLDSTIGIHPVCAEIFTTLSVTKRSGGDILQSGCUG
Ubiquitin carboxyl-terminal hydrolase 1 (Homo sapiens), sequence (O94782 whole entry, looked up): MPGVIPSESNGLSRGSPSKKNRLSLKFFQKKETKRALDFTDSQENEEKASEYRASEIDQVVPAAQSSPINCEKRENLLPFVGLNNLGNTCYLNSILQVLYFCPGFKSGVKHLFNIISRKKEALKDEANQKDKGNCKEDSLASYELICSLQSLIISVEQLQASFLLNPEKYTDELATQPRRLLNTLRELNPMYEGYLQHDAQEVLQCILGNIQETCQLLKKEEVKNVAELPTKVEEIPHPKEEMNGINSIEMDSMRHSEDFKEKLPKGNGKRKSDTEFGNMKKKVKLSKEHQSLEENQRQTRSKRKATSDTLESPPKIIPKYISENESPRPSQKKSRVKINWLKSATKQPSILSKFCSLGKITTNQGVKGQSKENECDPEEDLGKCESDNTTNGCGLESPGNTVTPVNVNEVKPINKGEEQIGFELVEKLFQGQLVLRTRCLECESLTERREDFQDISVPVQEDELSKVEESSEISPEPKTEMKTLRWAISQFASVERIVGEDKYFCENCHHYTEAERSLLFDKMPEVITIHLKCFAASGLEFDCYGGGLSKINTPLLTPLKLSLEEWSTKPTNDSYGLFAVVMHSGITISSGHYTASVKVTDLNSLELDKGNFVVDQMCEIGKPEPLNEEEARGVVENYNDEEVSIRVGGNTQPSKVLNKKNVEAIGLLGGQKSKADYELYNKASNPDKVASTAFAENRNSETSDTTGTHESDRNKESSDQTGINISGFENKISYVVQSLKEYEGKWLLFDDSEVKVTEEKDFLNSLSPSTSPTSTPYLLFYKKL
N-terminal Xaa-Pro-Lys N-methyltransferase 1 (Homo sapiens), sequence (Q9BV86 whole entry, looked up): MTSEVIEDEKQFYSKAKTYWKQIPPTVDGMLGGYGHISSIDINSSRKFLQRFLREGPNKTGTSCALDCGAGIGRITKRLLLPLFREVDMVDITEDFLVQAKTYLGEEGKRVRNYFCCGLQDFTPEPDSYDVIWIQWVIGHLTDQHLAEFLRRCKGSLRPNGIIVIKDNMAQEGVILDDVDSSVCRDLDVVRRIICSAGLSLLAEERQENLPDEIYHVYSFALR
Calcium and integrin-binding protein 1 (Homo sapiens), sequence (Q99828 whole entry, looked up): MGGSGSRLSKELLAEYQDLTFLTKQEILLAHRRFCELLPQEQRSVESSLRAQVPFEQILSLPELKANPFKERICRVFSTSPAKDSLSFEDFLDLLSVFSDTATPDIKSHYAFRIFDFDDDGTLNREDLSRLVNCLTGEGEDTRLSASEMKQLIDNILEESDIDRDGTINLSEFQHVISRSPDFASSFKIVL
M-phase phosphoprotein 8 (Homo sapiens), sequence (Q99549 whole entry, looked up): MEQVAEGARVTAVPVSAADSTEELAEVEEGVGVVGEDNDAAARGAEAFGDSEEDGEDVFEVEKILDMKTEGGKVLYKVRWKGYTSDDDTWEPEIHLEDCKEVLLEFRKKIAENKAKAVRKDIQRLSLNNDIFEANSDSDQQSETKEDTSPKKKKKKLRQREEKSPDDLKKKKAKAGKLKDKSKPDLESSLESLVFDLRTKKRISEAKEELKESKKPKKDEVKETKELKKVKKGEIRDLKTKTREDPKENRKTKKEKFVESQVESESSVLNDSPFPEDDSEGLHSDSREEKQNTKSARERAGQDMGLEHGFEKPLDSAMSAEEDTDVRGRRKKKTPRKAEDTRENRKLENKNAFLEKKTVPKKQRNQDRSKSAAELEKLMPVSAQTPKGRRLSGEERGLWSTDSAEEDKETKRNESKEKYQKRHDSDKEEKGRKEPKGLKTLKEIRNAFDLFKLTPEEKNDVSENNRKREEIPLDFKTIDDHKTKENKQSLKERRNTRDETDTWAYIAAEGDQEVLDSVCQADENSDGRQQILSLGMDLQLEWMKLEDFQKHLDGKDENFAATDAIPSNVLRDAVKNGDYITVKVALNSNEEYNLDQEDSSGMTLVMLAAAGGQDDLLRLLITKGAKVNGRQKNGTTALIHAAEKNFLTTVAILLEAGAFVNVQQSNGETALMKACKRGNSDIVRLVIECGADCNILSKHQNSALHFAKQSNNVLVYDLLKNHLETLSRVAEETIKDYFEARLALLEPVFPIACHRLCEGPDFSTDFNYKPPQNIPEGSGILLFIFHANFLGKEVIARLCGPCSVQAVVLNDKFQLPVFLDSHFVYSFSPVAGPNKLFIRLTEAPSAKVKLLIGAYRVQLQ
phosphoglycerate mutase (Leishmania major), sequence (Q4Q090 1-553): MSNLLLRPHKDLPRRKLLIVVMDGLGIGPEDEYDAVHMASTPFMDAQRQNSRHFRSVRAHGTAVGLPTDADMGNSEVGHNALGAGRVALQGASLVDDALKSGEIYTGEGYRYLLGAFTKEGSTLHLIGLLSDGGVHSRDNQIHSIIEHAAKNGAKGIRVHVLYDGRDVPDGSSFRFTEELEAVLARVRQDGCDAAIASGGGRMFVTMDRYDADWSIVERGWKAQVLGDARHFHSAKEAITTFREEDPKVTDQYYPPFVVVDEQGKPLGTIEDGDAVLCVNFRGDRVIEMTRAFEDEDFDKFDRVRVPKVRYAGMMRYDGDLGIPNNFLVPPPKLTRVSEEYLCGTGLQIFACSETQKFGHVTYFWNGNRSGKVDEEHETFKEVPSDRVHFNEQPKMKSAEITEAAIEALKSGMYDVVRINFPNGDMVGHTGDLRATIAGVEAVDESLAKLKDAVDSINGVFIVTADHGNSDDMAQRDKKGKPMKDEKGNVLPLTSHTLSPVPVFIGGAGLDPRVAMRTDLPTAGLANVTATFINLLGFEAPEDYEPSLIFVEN
Chromobox protein homolog 1 (Homo sapiens), sequence (P83916 whole entry, looked up): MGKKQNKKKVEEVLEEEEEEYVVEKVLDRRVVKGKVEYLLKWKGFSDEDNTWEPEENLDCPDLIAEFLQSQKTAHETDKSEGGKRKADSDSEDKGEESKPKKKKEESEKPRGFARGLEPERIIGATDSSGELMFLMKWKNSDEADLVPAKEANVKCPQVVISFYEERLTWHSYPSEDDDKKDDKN
Flap endonuclease 1 (Homo sapiens), sequence (P39748 whole entry, looked up): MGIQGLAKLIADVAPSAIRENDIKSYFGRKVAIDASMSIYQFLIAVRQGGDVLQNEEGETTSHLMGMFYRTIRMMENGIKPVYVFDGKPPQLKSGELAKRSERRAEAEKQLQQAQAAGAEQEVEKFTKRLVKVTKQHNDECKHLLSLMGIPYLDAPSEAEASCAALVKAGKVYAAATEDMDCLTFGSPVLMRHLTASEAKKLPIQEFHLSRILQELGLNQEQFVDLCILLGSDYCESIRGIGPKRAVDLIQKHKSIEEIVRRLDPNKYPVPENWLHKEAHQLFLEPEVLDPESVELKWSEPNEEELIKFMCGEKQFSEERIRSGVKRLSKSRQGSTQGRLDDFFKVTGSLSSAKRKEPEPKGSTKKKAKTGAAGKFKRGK

N.N.O=C(O)C1(C(=O)O)CCC1.[Pt+2]
active: [10] 267 nM | [11] 29.9 µM | [12] 3.77 µM | [13] 20 µM | [24] 12.6 µM | [28] 3.98 µM
inactive: [1] | [2] | [3] | [4] | [5] | [6] | [7] | [8] | [9] | [14] | [15] | [16] | [17] | [18] | [19] | [20] | [21] | [22] | [23] | [25] | [26] | [27] | [29] | [30]
